Data from PubChem BioAssay AID1159580 (chemical genetic matrix, 2015).
Out of some 5,500 compounds screened, about 2,000 (36%) were called active. About 18% were inconclusive and are not listed. Cut-off read from the data, not from the text of the source: active = normalized growth mostly below about 0.91 (no sharp cut-off); inconclusive = no clear call, values can overlap the other calls; inactive = mostly above about 0.92. The list shows a part of the results.

Assay: chemical genetic growth profiling, strain panel (AID 1159580);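 note: tested at 20 µM; growth read once vehicle control cultures reached saturation at 30 °C; 1 = growth at the plate median or of vehicle wells; lower values mean less growth of the strain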
Conditions: growth OD
[1] = S. cerevisiae deletion strains, locus YMR263W, strain SAP30, stronger effect = lower value
[2] = S. cerevisiae deletion strains, locus YMR307W, strain GAS1, stronger effect = lower value
[3] = S. cerevisiae deletion strains, locus YNL128W, strain TEP1, stronger effect = lower value
[4] = S. cerevisiae deletion strains, locus YPL055C, strain LGE1, stronger effect = lower value

Measured: normalized growth

CC(O)C(O)[C@H]1CNc2nc(N)[nH]c(=O)c2N1 (stereo not given in full)
inactive: S. cerevisiae deletion strains, locus YAL040C, strain CLN3, stronger effect = lower value 1.04 | S. cerevisiae deletion strains, locus YCL061C, strain MRC1 (second series), stronger effect = lower value 1.01 | S. cerevisiae deletion strains, locus YDR150W, strain NUM1, stronger effect = lower value 1.02 | S. cerevisiae deletion strains, locus YDR363W, strain ESC2, stronger effect = lower value 1.01 | S. cerevisiae deletion strains, locus YER002W, strain NOP16, stronger effect = lower value 1 | S. cerevisiae deletion strains, locus YJR075W, strain HOC1, stronger effect = lower value 1.04 | [1] 1.01 | [2] 0.995 | [3] 0.998 | S. cerevisiae deletion strains, locus YNL175C, strain NOP13, stronger effect = lower value 0.999 | S. cerevisiae deletion strains, locus YNL197C, strain WHI3, stronger effect = lower value 1.01 | S. cerevisiae deletion strains, locus YNL224C, strain SQS1, stronger effect = lower value 1 | S. cerevisiae deletion strains, locus YOR083W, strain WHI5 (second series), stronger effect = lower value 1.02 | [4] 1.04

CC1(C)C(O)CC(O)C2(C)C1CC(O)C1(C)C2CCC2(C)C(c3ccoc3)CC3OC321 (stereo not given)
inactive: S. cerevisiae deletion strains, locus YBR021W, strain FUR4, stronger effect = lower value 0.936 | S. cerevisiae deletion strains, locus YBR229C, strain ROT2, stronger effect = lower value 1.01 | S. cerevisiae deletion strains, locus YCL029C, strain bik1, stronger effect = lower value 1 | S. cerevisiae deletion strains, locus YDL035C, strain GPR1, stronger effect = lower value 0.969 | S. cerevisiae deletion strains, locus YDL074C, strain BRE1, stronger effect = lower value 0.973 | S. cerevisiae deletion strains, locus YDL101C, strain DUN1, stronger effect = lower value 1 | S. cerevisiae deletion strains, locus YDL134C, strain PPH21, stronger effect = lower value 0.992 | S. cerevisiae deletion strains, locus YDL185W, strain tfp1, stronger effect = lower value 1.02 | S. cerevisiae deletion strains, locus YDL192W, strain arf1, stronger effect = lower value 1 | S. cerevisiae deletion strains, locus YDR101C, strain arx1, stronger effect = lower value 0.987 | S. cerevisiae deletion strains, locus YDR162C, strain NBP2, stronger effect = lower value 0.998 | S. cerevisiae deletion strains, locus YDR318W, strain mcm21, stronger effect = lower value 1 | S. cerevisiae deletion strains, locus YDR388W, stronger effect = lower value 1.01 | S. cerevisiae deletion strains, locus YDR502C, strain sam2, stronger effect = lower value 0.998 | S. cerevisiae deletion strains, locus YEL061C, strain CIN8, stronger effect = lower value 0.997 | S. cerevisiae deletion strains, locus YER110C, stronger effect = lower value 1.02 | S. cerevisiae deletion strains, locus YER155C, strain BEM2, stronger effect = lower value 0.996 | S. cerevisiae deletion strains, locus YER167W, strain BCK2, stronger effect = lower value 1 | S. cerevisiae deletion strains, locus YGL078C, strain dbp3, stronger effect = lower value 1.01 | S. cerevisiae deletion strains, locus YGL086W, strain mad1, stronger effect = lower value 0.99 | S. cerevisiae deletion strains, locus YGL248W, strain PDE1, stronger effect = lower value 1 | S. cerevisiae deletion strains, locus YGR078C, strain PAC10, stronger effect = lower value 0.991 | S. cerevisiae deletion strains, locus YGR135W, strain pre9, stronger effect = lower value 0.997 | S. cerevisiae deletion strains, locus YGR252W, strain gcn5, stronger effect = lower value 0.981 | S. cerevisiae deletion strains, locus YHR030C, strain SLT2, stronger effect = lower value 1.01 | S. cerevisiae deletion strains, locus YHR079C, strain IRE1 (second series), stronger effect = lower value 1.02 | S. cerevisiae deletion strains, locus YHR094C, strain hxt1, stronger effect = lower value 1.01 | S. cerevisiae deletion strains, locus YHR129C, strain ARP1, stronger effect = lower value 0.998 | S. cerevisiae deletion strains, locus YHR200W, strain rpn10, stronger effect = lower value 1 | S. cerevisiae deletion strains, locus YIL066C, strain RNR3, stronger effect = lower value 0.99 | S. cerevisiae deletion strains, locus YIL073C, strain SPO22, stronger effect = lower value 1.04 | S. cerevisiae deletion strains, locus YIL125W, strain kgd1, stronger effect = lower value 1.01 | S. cerevisiae deletion strains, locus YIR030C, strain dcg1, stronger effect = lower value 1.02 | S. cerevisiae deletion strains, locus YJL095W, strain BCK1, stronger effect = lower value 0.978 | S. cerevisiae deletion strains, locus YJL134W, strain LCB3, stronger effect = lower value 0.998 | S. cerevisiae deletion strains, locus YJL168C, strain set2, stronger effect = lower value 1.01 | S. cerevisiae deletion strains, locus YJL187C, strain SWE1 (second series), stronger effect = lower value 0.996 | S. cerevisiae deletion strains, locus YKL009W, strain mrt4, stronger effect = lower value 0.982 | S. cerevisiae deletion strains, locus YKL068W, stronger effect = lower value 1.01 | S. cerevisiae deletion strains, locus YKL085W, strain MDH1 (second series), stronger effect = lower value 0.996 | S. cerevisiae deletion strains, locus YKL085W, strain MDH1, stronger effect = lower value 0.996 | S. cerevisiae deletion strains, locus YKR001C, strain vps1, stronger effect = lower value 0.99 | S. cerevisiae deletion strains, locus YLR039C, strain RIC1, stronger effect = lower value 1.03 | S. cerevisiae deletion strains, locus YLR058C, strain SHM2, stronger effect = lower value 0.998 | S. cerevisiae deletion strains, locus YLR102C, strain apc9, stronger effect = lower value 1 | S. cerevisiae deletion strains, locus YLR262C, strain YPT6, stronger effect = lower value 1.01 | S. cerevisiae deletion strains, locus YLR268W, strain sec22, stronger effect = lower value 0.993 | S. cerevisiae deletion strains, locus YLR371W, strain rom2, stronger effect = lower value 0.994 | S. cerevisiae deletion strains, locus YLR418C, strain cdc73, stronger effect = lower value 0.983 | S. cerevisiae deletion strains, locus YML016C, strain PPZ1, stronger effect = lower value 1 | S. cerevisiae deletion strains, locus YML032C, strain rad52, stronger effect = lower value 1.01 | S. cerevisiae deletion strains, locus YML124C, strain tub3, stronger effect = lower value 1.01 | S. cerevisiae deletion strains, locus YMR078C, strain ctf18, stronger effect = lower value 1.02 | S. cerevisiae deletion strains, locus YMR223W, strain ubp8, stronger effect = lower value 0.989 | [1] 1.01 | [2] 0.991 | S. cerevisiae deletion strains, locus YNL067W, strain RPL9B, stronger effect = lower value 1 | [3] 0.998 | S. cerevisiae deletion strains, locus YNL233W, strain BNI4, stronger effect = lower value 0.978 | S. cerevisiae deletion strains, locus YNL250W, strain rad50, stronger effect = lower value 1.01 | S. cerevisiae deletion strains, locus YNL271C, strain bni1, stronger effect = lower value 1.01 | S. cerevisiae deletion strains, locus YNL298W, strain CLA4, stronger effect = lower value 1.01 | S. cerevisiae deletion strains, locus YNL307C, strain MCK1, stronger effect = lower value 1.03 | S. cerevisiae deletion strains, locus YNL322C, strain KRE1, stronger effect = lower value 0.996 | S. cerevisiae deletion strains, locus YNR052C, strain pop2, stronger effect = lower value 1 | S. cerevisiae deletion strains, locus YOL012C, strain htz1 1.12 | S. cerevisiae deletion strains, locus YOL147C, strain pex11, stronger effect = lower value 1 | S. cerevisiae deletion strains, locus YOR061W, strain CKA2, stronger effect = lower value 1 | S. cerevisiae deletion strains, locus YOR069W, strain VPS5, stronger effect = lower value 1 | S. cerevisiae deletion strains, locus YOR136W, strain idh2, stronger effect = lower value 0.998 | S. cerevisiae deletion strains, locus YOR144C, strain elg1, stronger effect = lower value 1.02 | S. cerevisiae deletion strains, locus YOR184W, strain ser1, stronger effect = lower value 0.976 | S. cerevisiae deletion strains, locus YOR316C, strain cot1, stronger effect = lower value 1.01 | [4] 0.988 | S. cerevisiae deletion strains, locus YPL241C, strain CIN2, stronger effect = lower value 0.997 | S. cerevisiae deletion strains, locus YPR119W, strain clb2, stronger effect = lower value 1.01 | S. cerevisiae deletion strains, locus YPR141C, strain kar3, stronger effect = lower value 1.02 | S. cerevisiae deletion strains, locus YPR163C, strain tif3, stronger effect = lower value 1.01 | S. cerevisiae deletion strains, locus YPR167C, strain met16, stronger effect = lower value 1.01 | S. cerevisiae deletion strains, strain wtn01, stronger effect = lower value 0.986 | S. cerevisiae strains, strain wild type, stronger effect = lower value 0.972
